Screening results from PubChem.
GLS inhibitor = glutaminase GLS (human) inhibition; Potency, µM (doses to about 45.5 µM), usual class: inhibitors; AID 624170; actives 0.21% (n = 410,000); O94925; GLS enzymatic activity, qHTS titration
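Human kidney-isoform GLS in 45 mM KH2PO4 pH 8.2, 0.02% Tween-20, with compound, started with 1mM L-Glutamine (added stock). Glutamate oxidase/HRP/Amplex red coupled fluorescence read at start and after 30 min at RT.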
VDR inh = vitamin D3 receptor (human) inhibition; Potency, µM, most hits filed as inhibitors; VDR-SRC2-3 peptide fluorescence polarization, 2 h; P11473; actives 0.93% (n = 400,000); AID 504847
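VDR–SRC2-3 interaction, FP format. Cmpds 23 nl via pintool, brief spin, 2 h ambient incubation.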
TrxR1 inh = blocks rat thioredoxin reductase 1; O89049; recombinant rTrxR1, NADPH fluorescence consumption, selenite substrate; Potency, µM (titrated, usually from 114 µM), actives largely listed as inhibitors; actives 1% (n = 390,000); also: nearly all actives have a fitted effect of over 65% in size
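Rat TrxR1 (90 nM in the dispensed reagent) was pre-reduced with 400 uM NADPH for 5 min at room temperature, then incubated with compound for 15 min. After 400 uM selenite was added, NADPH fluorescence (Ex 340/Em 450 nm) was followed for 8 min.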
Sfp inh = inhibitors of Bacillus subtilis Sfp phosphopantetheinyl transferase; Potency, µM, most hits filed as inhibitors; Q9F4F7; Biochemical Sfp PPTase activity, qHTS; actives 3.5% (n = 310,000); AID 1490;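 also: the enzyme is Sfp with the accession as filed and its product quenches rhodamine fluorescence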
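Step 1, compound plus 15 nM Sfp-PPTase, 15 min, room temperature. Step 2, add rhodamine-CoA (5 uM) and BHQ-2-YbbR (12.5 uM). Step 3, read 525/598 nm fluorescence at 0 and 30 min.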
GCN5L2 inh = blocks human GCN5L2 histone acetyltransferase; GCN5L2 HAT assay, ThioGlo1 CoA-SH fluorescence; Potency, µM (titrated, usually from 58.9 µM), usual class: inhibitors; actives 0.21% (n = 390,000); AID 504327
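Enzyme at 20nM final was mixed with library compounds for 15 min at room temperature. Peptide H3(1-25) at 75uM, acetyl-CoA at 70uM and ThioGlo1 at 50uM were then added. Plates were read immediately and after 20 min (Ex340nm/Em540nm).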
TrxR1 substrate = rat thioredoxin reductase 1 substrate activity; O89049; purified TrxR1 substrate turnover, NADPH consumption readout; actives 0.01% (n = 390,000); Potency, µM (titrated, usually from 114 µM); also: nearly all actives have a fitted effect of over 50% in size
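Rat TrxR1, dispensed at 90 nM, was prereduced with 400 uM NADPH (final) for 5 min at ~22 deg C, then incubated with compound 15 min before 400 uM selenite. A first-read NADPH fluorescence drop versus no-compound background flagged substrates.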
Of the large screens only hits and unclear results are named; the others gave an inactive call. This is a sample that favours compounds with a hit; in the whole collection about 3.8% have one here. Calls follow the shape of the dose curve; as a rule, active = well fitted curve in the direction sought with a large enough effect; inconclusive = small, poorly fitted or top-dose-only effect, or another doubt; inactive = no such curve, though single readings can be large; an effect the other way counts as inactive or inconclusive.

O=C(CCS(=O)(=O)c1ccccc1)N(CCCN1CCOCC1)c1nc2ccc(F)cc2s1	TrxR1 inh 7.08µM (no result: Sfp inh)
Cc1cc(N2C(=O)C(O)=C(C(=O)c3cc4ccccc4o3)C2c2ccc([N+](=O)[O-])cc2)no1 (stereo not drawn)	GCN5L2 inh inconclusive
CCC(=O)Nc1nnc(S(=O)(=O)N(C)Cc2ccco2)s1	VDR inh inconclusive, TrxR1 inh inconclusive
O=S1(=O)CC(O)C(NCc2ccco2)C1 (stereo not drawn)	VDR inh inconclusive
CN(C)C(=O)CNc1n[nH]c(=S)[nH]c1=O	Sfp inh 20µM
O=C(Nc1ccc2c(c1)OCO2)C1Cc2c(-c3cccnc3)ccnc2O1 (stereo not drawn)	none (no result: VDR inh, TrxR1 inh, Sfp inh, GCN5L2 inh, TrxR1 substrate)
Cc1ccccc1NC(=O)c1c(NC(=O)c2ccccc2)sc2c1CCC2	none (no result: Sfp inh)
O=[N+]([O-])c1cccc(-c2ccc(/C=N/NC(=S)Nc3ccccc3)o2)c1	none
CCCc1c(C(=O)OCC)sc(N)c1C#N	Sfp inh 63µM
COc1ccc2[nH]c(=O)c(CN(Cc3ccccc3)Cc3nnnn3CC3CCCO3)cc2c1 (stereo not drawn)	none
CC/C(=N\O)c1ccc(OC)c(OC)c1	none
CNc1ccc(Br)cc(C(=O)/C=C/c2ccc(OC)cc2OC)c1=O	VDR inh inconclusive, TrxR1 inh 14µM, Sfp inh inconclusive
COc1ccc(C(=O)N2CCN(c3cccc(Cl)c3)CC2)cc1	none
S=c1[nH]nc(-c2ccccc2)o1	none
Cc1ccc(S(=O)(=O)N(C(=O)c2ccncc2)c2ccc(OC(=O)c3ccncc3)c3ccccc23)cc1	VDR inh inconclusive, Sfp inh 25µM
COC(=O)c1c(NC(C)=O)sc(C(=O)Nc2ccccc2F)c1C	Sfp inh 70.8µM
CC(Sc1nc2cc([N+](=O)[O-])ccc2n1-c1ccc(F)cc1)C(=O)NCc1ccc2c(c1)OCO2 (stereo not drawn)	Sfp inh 2.2µM
O=C(c1ccc2ccccc2c1)N1CCN(c2ccc(O)cc2)CC1	Sfp inh inconclusive
CCN(C(=O)CSc1nc2scc(-c3ccccc3)c2c(=O)n1C)C1CCS(=O)(=O)C1 (stereo not drawn)	none (no result: Sfp inh)
Cc1ccc2nc(-c3cccc(Br)c3)c(CC3CCCCC3)n2c1	none (no result: VDR inh, TrxR1 inh, Sfp inh, GCN5L2 inh, TrxR1 substrate)
COc1ccc2cc1Oc1ccc(cc1)CC1c3c(cc4c(c3Oc3cc5c(cc3OC)CCN(C)C5C2)OCO4)CCN1C (stereo not drawn)	none (no result: TrxR1 inh, TrxR1 substrate)
Oc1ccc2c(c1)C1CCCC1(N1CCOCC1)O2 (stereo not drawn)	GLS inhibitor inconclusive, TrxR1 inh inconclusive, Sfp inh 50µM
O=C(CSc1ccc(-c2ccco2)nn1)Nc1ccccc1F	VDR inh inconclusive, TrxR1 inh 20µM, Sfp inh 32µM, GCN5L2 inh inconclusive
CC1Oc2ccccc2N(CC(=O)N2CCCCC2)C1=O (stereo not drawn)	none
O=C(NCC(c1ccco1)S(=O)(=O)c1ccc(Cl)cc1)c1ccccc1F (stereo not drawn)	TrxR1 inh 14µM (no result: Sfp inh)
C/C(=N\NS(=O)(=O)c1ccc(Cl)c([N+](=O)[O-])c1)c1cc2ccccc2o1	TrxR1 inh inconclusive
COc1cc(CNc2cccc(F)c2)cc(Br)c1O	TrxR1 inh 13µM
COc1ccc(C(=O)c2ccc(OC)c(OC)c2)cc1OC	none
CC1(C)c2ssc(=S)c2-c2ccccc2N1C(=O)c1ccco1	VDR inh inconclusive, TrxR1 inh inconclusive
CCc1nc2ccc(C(=O)NCCN(C)C)cn2c1N(CC)CCOC	none (no result: VDR inh, TrxR1 inh, Sfp inh, GCN5L2 inh, TrxR1 substrate)
COc1cc(CNc2ccc(O)cc2)cc(Br)c1OCc1ccccc1	Sfp inh 22µM
CCNC(=S)Nc1ccc(OCc2nc3ccccc3s2)cc1	VDR inh 70.8µM, Sfp inh 20µM, GCN5L2 inh inconclusive
CC1=Nn2c(nnc2C2CCCCC2)SC1	Sfp inh 79.4µM
CCOC(=O)c1sc(N2C(=O)C(O)=C(C(=O)c3ccco3)C2c2cccc([N+](=O)[O-])c2)nc1C (stereo not drawn)	GLS inhibitor inconclusive, VDR inh 70.8µM, Sfp inh inconclusive, GCN5L2 inh inconclusive
COc1cccc(C2C=C(c3ccc(OC)cc3OC)Nc3nnnn32)c1 (stereo not drawn)	TrxR1 inh 45µM
